HEK cytotox = HEK 293 cell cytotoxicity. HEK 293 viability, ATP luminescence (CellTiter-Glo), 48-72 h. Potency, µM (highest dose often 115 µM), for inactives: at the top dose activity change, negative = cytotoxicity, hits mostly inhibitors. 94,000 tested, 6.6% active. AID 1345083; active = well fitted curve in the direction sought with a large enough effect; inconclusive = small, poorly fitted or top-dose-only effect, or another doubt; inactive = no such curve, though single readings can be large; an effect the other way counts as inactive or inconclusive; note: % is set by controls: 0 for no effect and ±100 for the full control effect; nearly all actives have a fitted effect of over 60% in size
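Read-out: CellTiter-Glo ATP luminescence. Cells: HEK 293, 250 cells/well. Exposure: 48 or 72 hr, 37 degree Celsius.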
3T3 cytotox = kills NIH 3T3 cells | Potency, µM (highest dose often 96.7 µM), inactives show top-dose activity change, negative = cytotoxicity, actives largely listed as inhibitors | NIH 3T3 viability, CellTiter-Glo ATP luminescence, 48-72 h | 94,000 tested, 4.3% active; active = well fitted curve in the direction sought with a large enough effect; inconclusive = small, poorly fitted or top-dose-only effect, or another doubt; inactive = no such curve, though single readings can be large; an effect the other way counts as inactive or inconclusive; note: % is set by controls: 0 for no effect and ±100 for the full control effect; nearly all actives have a fitted effect of over 55% in size
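Cells were seeded at 400 per well, treated with pin-transferred compound, and kept 48 or 72 hr at 37 °C before CellTiter-Glo addition and luminescence imaging of cellular ATP.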
hNpr1 antagonist = antagonists of human natriuretic peptide receptor Npr1 | HEK293 hNpr1 GloSensor cGMP, ANP-stimulated luminescence | P16066 | AID 1347048 | 76,000 tested, 1.6% active | Potency, µM (series often up to 46.3 µM), for the others: at the highest dose activity change, negative = inhibition, hits mostly inhibitors; note: % is set by controls: 0 for no effect and ±100 for the full control effect; nearly all actives have a fitted effect of over 60% in size
Target sequence (P16066 whole entry, looked up): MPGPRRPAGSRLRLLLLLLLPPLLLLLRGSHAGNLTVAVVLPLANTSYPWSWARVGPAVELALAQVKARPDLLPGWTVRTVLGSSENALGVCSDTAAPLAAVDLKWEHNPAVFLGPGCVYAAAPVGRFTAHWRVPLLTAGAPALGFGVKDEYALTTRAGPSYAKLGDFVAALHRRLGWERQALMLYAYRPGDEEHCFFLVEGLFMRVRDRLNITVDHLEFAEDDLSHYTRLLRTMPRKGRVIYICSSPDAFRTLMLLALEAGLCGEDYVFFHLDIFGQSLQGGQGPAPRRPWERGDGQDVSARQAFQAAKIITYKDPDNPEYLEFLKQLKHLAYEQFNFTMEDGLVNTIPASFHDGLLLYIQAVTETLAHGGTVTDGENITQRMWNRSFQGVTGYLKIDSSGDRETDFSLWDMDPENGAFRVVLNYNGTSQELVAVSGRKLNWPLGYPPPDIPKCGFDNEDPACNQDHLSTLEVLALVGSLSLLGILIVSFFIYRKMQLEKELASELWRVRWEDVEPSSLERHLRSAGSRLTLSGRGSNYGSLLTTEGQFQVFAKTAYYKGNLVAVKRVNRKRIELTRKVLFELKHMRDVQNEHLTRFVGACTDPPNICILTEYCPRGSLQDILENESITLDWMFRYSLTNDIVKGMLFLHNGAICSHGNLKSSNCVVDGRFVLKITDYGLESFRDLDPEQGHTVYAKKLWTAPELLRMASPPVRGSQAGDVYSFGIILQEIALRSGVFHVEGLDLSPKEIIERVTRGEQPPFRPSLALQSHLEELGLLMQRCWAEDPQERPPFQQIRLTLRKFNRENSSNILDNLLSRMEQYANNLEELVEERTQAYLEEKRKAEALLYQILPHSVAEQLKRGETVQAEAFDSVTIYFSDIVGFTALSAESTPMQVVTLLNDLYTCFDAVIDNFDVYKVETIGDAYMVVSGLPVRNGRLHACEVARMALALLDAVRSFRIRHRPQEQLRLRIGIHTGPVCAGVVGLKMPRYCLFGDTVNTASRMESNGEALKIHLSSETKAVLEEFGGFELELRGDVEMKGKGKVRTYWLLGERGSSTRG
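HEK293 cells stably expressing human Npr1 and cGMP GloSensor pGS-40F, loaded 2 h with 2% GloSensor reagent, given compound 30 min at room temperature. Luminescence read before and 20 min after 0.1 nM hNppA.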
Luciferase inh = Photinus pyralis luciferase inhibition; Potency, µM (top dose mostly 115 µM), usual class: inhibitors; AID 1347043; purified P. pyralis luciferase, luminescence, biochemical; 76,000 tested, 2.5% active; active = well fitted curve in the direction sought with a large enough effect; inconclusive = small, poorly fitted or top-dose-only effect, or another doubt; inactive = no such curve, though single readings can be large; an effect the other way counts as inactive or inconclusive; note: % is set by controls: 0 for no effect and ±100 for the full control effect; nearly all actives have a fitted effect of over 65% in size
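FLuc 10nM, D-luciferin 10uM, ATP 10uM, Mg acetate 10mM, Tris acetate pH 7.5, Tween/BSA; cpd qHTS; enzyme added last; CCD luminescence.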
NPR1 antag cnf = confirmation of human Npr1 natriuretic peptide receptor antagonists | AID 1347044 | HEK293 hNpr1 cGMP GloSensor luminescence, ANP-stimulated | Potency, µM (highest dose often 57.6 µM), for the others: at the highest dose activity change, negative = inhibition, hits mostly inhibitors | shares compounds with hNpr1 antagonist | 1,400 tested, 76% active; note: nearly all actives have a fitted effect of over 70% in size
Npr2 selectivity = hNpr2 antagonism, selectivity versus Npr1; shares compounds with hNpr1 antagonist; HEK293 hNpr2 GloSensor cGMP luminescence, CNP-stimulated; Potency, µM (doses to about 57.6 µM), without a hit: at the top dose activity change, negative = inhibition, most hits filed as inhibitors; 1,400 tested, 67% active; note: nearly all actives have a fitted effect of over 70% in size
FLuc counter = FLuc enzyme inhibition, Npr1 counter-screen; purified FLuc enzyme, luminescence, Km substrate; shares compounds with hNpr1 antagonist; Potency, µM (top dose mostly 57.6 µM), inactives show top-dose activity change, negative = inhibition, actives largely listed as inhibitors; 1,400 tested, 0.7% active; active = well fitted curve in the direction sought with a large enough effect; inconclusive = small, poorly fitted or top-dose-only effect, or another doubt; inactive = no such curve, though single readings can be large; an effect the other way counts as inactive or inconclusive; note: 0% is about no effect
GloSensor cGMP = control cell line activity, Npr1 antagonist counter-screen; Potency, µM (titrated, usually from 57.6 µM), without a hit: top-dose activity change, negative = inhibition, hits mostly inhibitors; 1,400 tested, 69% active; HEK293 GloSensor cGMP, SNP-stimulated, luminescence; shares compounds with hNpr1 antagonist; note: % is set by controls: 0 for no effect and ±100 for the full control effect; nearly all actives have a fitted effect of over 70% in size
* hit, by the source's call; i = inactive; ? = inconclusive; . = no result shown; [ ] = dose if it differs, or a comment. Hits are enriched below; roughly 11% of the tested compounds scored in any of these assays. Unless noted, calls come from the whole dose curve. Potency is the fitted concentration of half-maximal effect.

SMILES	HEK cytotox	3T3 cytotox	hNpr1 antagonist	Luciferase inh	NPR1 antag cnf	Npr2 selectivity	FLuc counter	GloSensor cGMP
CC(C)(Oc1nn(Cc2cccc(Cl)c2)c2ccccc12)C(=O)NC1CCC(O)CC1 (stereo not drawn)	?	?	-25.6%	i	.	.	.	.
Cc1noc(C)c1-c1cc2cc(C(C)C)oc2c(-c2ccnn2C)n1	?	?	-7.5%[70.6 µM]	i	.	.	.	.
O=C(Nc1ccccc1)N[C@H]1[C@H](O)[C@@H](N2CCCC2)[C@@H]2OC[C@H]1O2	-5.8%[172 µM]	i	0.1%[70.6 µM]	i	.	.	.	.
c1cc2nc(C3CCNC3)[nH]c2cn1 (stereo not drawn)	-1.3%[230 µM]	-17.8%[174 µM]	7.5%[70.6 µM]	i	.	.	.	.
COC(=O)c1cccc(C(=O)N2CCC(Cc3nc(-c4ccc(F)cc4)no3)CC2)c1	?	?	7.08µM*	i	6.11µM*	6.85µM*	-2.2%	5.44µM*
COc1ccc(-c2noc(CC3CCN(C(=O)c4ccc(OC)cc4OC)CC3)n2)cc1	?	?	2.82µM*	i	3.06µM*	4.85µM*	-1.6%	3.06µM*
COc1ccc(-c2noc(COC(=O)C3=CN(C)S(=O)(=O)N=C3C)n2)cc1	?	-24.0%	7.94µM*	i	12.2µM*	17.2µM*	-7.6%	13.7µM*
O=C(c1ccccc1)N1CCc2sc(C(=O)N3CCN(c4ccccc4)CC3)cc2C1	?	?	10µM*	i	21.7µM*	27.3µM*	-3.6%	21.7µM*
O=C1N(C2CCN(Cc3ccc(C(F)(F)F)cc3)CC2)Cc2cccn21	?	-28.8%	.	.	15.3µM*	17.2µM*	-2.5%	12.2µM*
COc1ccc(-c2noc(CC3CCN(C(=O)c4ccc(OC)c(OC)c4)CC3)n2)cc1	?	?	3.55µM*	i	6.85µM*	6.85µM*	0.5%	5.44µM*
O=C(c1ccc(-c2ncc3cnc(-c4cccc(F)c4)cn23)cc1)N1CCc2cccnc21	10µM*	31.6µM*	17.8µM*	i	14µM*	14µM*	-17.2%[86.2 µM]	17.7µM*
CCc1ccccc1-n1nc(-c2c(C)nc3scc(CC(=O)NCc4ccccc4)n3c2=O)cc1C	?	-11.0%	-6.8%	i	.	.	.	.
Cc1ccccc1SC1CCN(c2cc(C3CC(O)C3)ncn2)CC1 (stereo not drawn)	?	?	2.82µM*	i	4.85µM*	6.11µM*	0.6%	3.85µM*
FC(F)(F)c1ccc(N2C3CCC2CN(Cc2cccc(-c4cccnc4)c2)C3)cc1	?	-20.5%	.	.	7.69µM*	9.68µM*	-0.8%	6.11µM*
CCOc1ccc(C(=O)N2CCCN(c3cc(-c4ccc(OC)cc4)[nH]n3)CC2)cc1OCC	?	-2.4%	-5.7%	i	.	.	.	.
CNC(=O)N1CCCC(c2nc(CCOCC3CCCC3)no2)C1 (stereo not drawn)	?	-28.9%	?	i	?	?	-0.7%	?
c1ccc2c(c1)CCCN2CCCNc1ncncn1	?	?	-1.7%	i	.	.	.	.
COc1ccccc1-c1cccc(C(=O)N2CCN(C(=O)c3ccccc3)CC2)c1	?	-32.3%	.	.	.	.	.	.
COc1ccc(-c2noc(CC3CCN(C(=O)c4cc(F)cc(F)c4)CC3)n2)cc1	?	?	6.31µM*	i	5.44µM*	6.11µM*	2.4%	5.44µM*
O=C(Nc1cccc(F)c1)C1CCN(C(=O)c2ncn3c2COC(c2ccc(F)cc2)C3)CC1 (stereo not drawn)	?	-7.0%	?	i	?	-14.2%	-22.3%	?
CC1(C)C[C@H](NC2CCOCC2)[C@@]2(CCC(=O)N3CCOCC3)CC[C@](C)(O)C[C@@H]12	-2.0%[172 µM]	-5.5%[174 µM]	3.7%[70.6 µM]	i	.	.	.	.
CN(C)C(=O)c1cc2c(s1)CCC(C(=O)N1CCN(c3cccc(Cl)c3)CC1)C2 (stereo not drawn)	?	?	?	i	21.7µM*	19.3µM*	2.3%	15.3µM*
O=C(c1ccc2[nH]ccc2c1)N1CCN(c2cc(-c3ccccc3)[nH]n2)CC1	?	?	?	i	?	?	1.2%	-27.1%
COc1ccc(CC(=O)NC2CCN(c3ccc4nnc(C5CC5)n4n3)C2)cc1 (stereo not drawn)	-12.6%	?	.	.	.	.	.	.
Cc1ccc(-n2c(C3CCN(C(=O)c4ccccc4OC(F)(F)F)CC3)n[nH]c2=O)cc1	4.4%	-9.4%	2.1%	i	.	.	.	.
SMILES	HEK cytotox	3T3 cytotox	hNpr1 antagonist	Luciferase inh	NPR1 antag cnf	Npr2 selectivity	FLuc counter	GloSensor cGMP
Cc1ccc(Cl)cc1N1CCN(c2cc(C3CC(O)C3)ncn2)CC1 (stereo not drawn)	28.2µM*	?	8.91µM*	i	19.3µM*	19.3µM*	-2.1%	13.7µM*
COc1ccccc1CNC(=O)C1CCN(c2cnc3nccnc3c2)CC1	-0.4%	i	6.5%	i	.	.	.	.
Cc1ccsc1C(=O)N1CCN(c2cc(-c3ccc(Cl)cc3)[nH]n2)CC1	?	25.1µM*	12.6µM*	i	24.3µM*	27.3µM*	-10.8%	21.7µM*
CCC(=O)Nc1cccc(C2OC(=O)N(Cc3ccccc3)C2C(=O)Nc2ccc(F)cc2)c1 (stereo not drawn)	?	?	-0.2%	i	.	.	.	.
CNC(=O)[C@@H]1C[C@H](Oc2cccnc2)CN1	-9.6%	-14.9%	0.8%	i	.	.	.	.
CO[C@H]1C(=O)N(C(C)C)[C@H]1C1CCN(C(=O)CCn2cccn2)CC1	-3.9%	-19.9%	.	.	.	.	.	.
CCc1ccc(CN2CCC(O)(Cc3cc(-c4cccc(OC)c4)no3)CC2)o1	?	?	-23.1%	i	-27.8%	-21.3%	-0.8%	?
OC[C@@H]1CN(C2CCCCC2)C[C@H]1c1nc(-c2ccncc2)no1	-27.1%	-18.2%	5.4%	?	.	.	.	.

Screens deposited in PubChem by National Center for Advancing Translational Sciences (NCATS).
